Results published in PubChem BioAssay.
Active and inactive are the calls of the source.

Experiments:
[1] = system: PRMT1 (protein arginine N-methyltransferase 1); experiment: PRMT1 binders on small-molecule microarrays, primary screen, biochemical, small-molecule microarray, 635 nm fluorescence (AID 1088); details: small-molecule microarray binding, higher = more signal;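 further: binding of Prmt1 protein to compounds spotted on small-molecule microarray slides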
[2] = yeast growth modulation, basal conditions, primary screen, YJM789 clinical isolate, OD600, 24 h (AID 1089);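 further: growth of clinical yeast isolate S. cerevisiae YJM 789 seeded 1000 cells per well; test concentration not given here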; details: S. cerevisiae YJM789 growth, higher = more signal, called active from +8 up or from −8 down
[3] = fission yeast growth modulation, primary screen, strain 972, OD600, 24 h, no modulator (AID 1090);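 further: basal condition with compound alone and no growth modifier present; test concentration not given here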; details: S. pombe 972 growth, higher = more signal, called active from +8 up or from −8 down
[4] = S. cerevisiae growth modulation with rapamycin, primary screen, strain BY4716, OD600, 96 h (AID 1091); details: higher = more signal, called active from +8 up or from −8 down; further: test concentration not given here
[5] = molecular target: Torsin-1A-interacting protein 2 (Homo sapiens) (UniProt Q8NFQ8); experiment: LULL1 binders on small-molecule microarray, primary screen, cell lysate, human LULL1 lysate, 635/667 nm fluorescence (AID 1092); details: hLULL1 lysate binding, 635 nm fluorescence, higher = more signal;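 further: probe is lysate of COS7 cells overexpressing human LULL1; score merges per-feature 667 nm fluorescence with signal-to-noise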
Sequence of Torsin-1A-interacting protein 2 (Homo sapiens) (Q8NFQ8 whole entry, looked up): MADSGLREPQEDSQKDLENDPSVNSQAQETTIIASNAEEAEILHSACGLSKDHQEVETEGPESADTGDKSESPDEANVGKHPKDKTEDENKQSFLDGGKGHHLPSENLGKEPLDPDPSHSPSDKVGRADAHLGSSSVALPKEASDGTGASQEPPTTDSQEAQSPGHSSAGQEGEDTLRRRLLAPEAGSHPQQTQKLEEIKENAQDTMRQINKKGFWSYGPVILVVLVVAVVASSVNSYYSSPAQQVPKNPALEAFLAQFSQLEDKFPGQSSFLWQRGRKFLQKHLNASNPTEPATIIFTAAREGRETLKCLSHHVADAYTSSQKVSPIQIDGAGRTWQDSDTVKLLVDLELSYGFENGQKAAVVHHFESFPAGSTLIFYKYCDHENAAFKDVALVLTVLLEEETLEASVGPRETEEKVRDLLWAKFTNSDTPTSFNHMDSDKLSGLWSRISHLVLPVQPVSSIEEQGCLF

[6] = E. coli growth modulation, two-sided OD650, primary screen, E. coli filamentation project, strain DRC41, 24 h (AID 1093); details: OD650, 24 h, higher = more signal, called active from +8 up or from −8 down;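 further: MC1000 strain lacking acrAB efflux and sulA so SOS filamentation is blocked; test concentration not given here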
[7] = small-molecule microarray binders of probe aLefty2, primary screen, biochemical, biotinylated probe, 635/667 nm fluorescence (AID 1094); details: higher = more signal;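 further: score merges spot fluorescence near 667 nm with spot signal-to-noise ratio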
[8] = system: Noggin (protein binding on small-molecule microarray); experiment: Noggin binders on small-molecule microarray, primary screen, biochemical, 635/667 nm fluorescence (AID 1095); details: 635 nm fluorescence, higher = more signal;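 further: score merges 667 nm feature fluorescence with signal to noise over triplicate slides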
[9] = molecular target: Neurogenic locus notch homolog protein 3 (Homo sapiens) (UniProt Q9UM47); experiment: NOTCH3 binders on small-molecule microarray, primary screen, biochemical, 635/667 nm fluorescence (AID 1096); details: NOTCH3 binding, 635 nm fluorescence, higher = more signal
Sequence of Neurogenic locus notch homolog protein 3 (Homo sapiens) (Q9UM47 whole entry, looked up): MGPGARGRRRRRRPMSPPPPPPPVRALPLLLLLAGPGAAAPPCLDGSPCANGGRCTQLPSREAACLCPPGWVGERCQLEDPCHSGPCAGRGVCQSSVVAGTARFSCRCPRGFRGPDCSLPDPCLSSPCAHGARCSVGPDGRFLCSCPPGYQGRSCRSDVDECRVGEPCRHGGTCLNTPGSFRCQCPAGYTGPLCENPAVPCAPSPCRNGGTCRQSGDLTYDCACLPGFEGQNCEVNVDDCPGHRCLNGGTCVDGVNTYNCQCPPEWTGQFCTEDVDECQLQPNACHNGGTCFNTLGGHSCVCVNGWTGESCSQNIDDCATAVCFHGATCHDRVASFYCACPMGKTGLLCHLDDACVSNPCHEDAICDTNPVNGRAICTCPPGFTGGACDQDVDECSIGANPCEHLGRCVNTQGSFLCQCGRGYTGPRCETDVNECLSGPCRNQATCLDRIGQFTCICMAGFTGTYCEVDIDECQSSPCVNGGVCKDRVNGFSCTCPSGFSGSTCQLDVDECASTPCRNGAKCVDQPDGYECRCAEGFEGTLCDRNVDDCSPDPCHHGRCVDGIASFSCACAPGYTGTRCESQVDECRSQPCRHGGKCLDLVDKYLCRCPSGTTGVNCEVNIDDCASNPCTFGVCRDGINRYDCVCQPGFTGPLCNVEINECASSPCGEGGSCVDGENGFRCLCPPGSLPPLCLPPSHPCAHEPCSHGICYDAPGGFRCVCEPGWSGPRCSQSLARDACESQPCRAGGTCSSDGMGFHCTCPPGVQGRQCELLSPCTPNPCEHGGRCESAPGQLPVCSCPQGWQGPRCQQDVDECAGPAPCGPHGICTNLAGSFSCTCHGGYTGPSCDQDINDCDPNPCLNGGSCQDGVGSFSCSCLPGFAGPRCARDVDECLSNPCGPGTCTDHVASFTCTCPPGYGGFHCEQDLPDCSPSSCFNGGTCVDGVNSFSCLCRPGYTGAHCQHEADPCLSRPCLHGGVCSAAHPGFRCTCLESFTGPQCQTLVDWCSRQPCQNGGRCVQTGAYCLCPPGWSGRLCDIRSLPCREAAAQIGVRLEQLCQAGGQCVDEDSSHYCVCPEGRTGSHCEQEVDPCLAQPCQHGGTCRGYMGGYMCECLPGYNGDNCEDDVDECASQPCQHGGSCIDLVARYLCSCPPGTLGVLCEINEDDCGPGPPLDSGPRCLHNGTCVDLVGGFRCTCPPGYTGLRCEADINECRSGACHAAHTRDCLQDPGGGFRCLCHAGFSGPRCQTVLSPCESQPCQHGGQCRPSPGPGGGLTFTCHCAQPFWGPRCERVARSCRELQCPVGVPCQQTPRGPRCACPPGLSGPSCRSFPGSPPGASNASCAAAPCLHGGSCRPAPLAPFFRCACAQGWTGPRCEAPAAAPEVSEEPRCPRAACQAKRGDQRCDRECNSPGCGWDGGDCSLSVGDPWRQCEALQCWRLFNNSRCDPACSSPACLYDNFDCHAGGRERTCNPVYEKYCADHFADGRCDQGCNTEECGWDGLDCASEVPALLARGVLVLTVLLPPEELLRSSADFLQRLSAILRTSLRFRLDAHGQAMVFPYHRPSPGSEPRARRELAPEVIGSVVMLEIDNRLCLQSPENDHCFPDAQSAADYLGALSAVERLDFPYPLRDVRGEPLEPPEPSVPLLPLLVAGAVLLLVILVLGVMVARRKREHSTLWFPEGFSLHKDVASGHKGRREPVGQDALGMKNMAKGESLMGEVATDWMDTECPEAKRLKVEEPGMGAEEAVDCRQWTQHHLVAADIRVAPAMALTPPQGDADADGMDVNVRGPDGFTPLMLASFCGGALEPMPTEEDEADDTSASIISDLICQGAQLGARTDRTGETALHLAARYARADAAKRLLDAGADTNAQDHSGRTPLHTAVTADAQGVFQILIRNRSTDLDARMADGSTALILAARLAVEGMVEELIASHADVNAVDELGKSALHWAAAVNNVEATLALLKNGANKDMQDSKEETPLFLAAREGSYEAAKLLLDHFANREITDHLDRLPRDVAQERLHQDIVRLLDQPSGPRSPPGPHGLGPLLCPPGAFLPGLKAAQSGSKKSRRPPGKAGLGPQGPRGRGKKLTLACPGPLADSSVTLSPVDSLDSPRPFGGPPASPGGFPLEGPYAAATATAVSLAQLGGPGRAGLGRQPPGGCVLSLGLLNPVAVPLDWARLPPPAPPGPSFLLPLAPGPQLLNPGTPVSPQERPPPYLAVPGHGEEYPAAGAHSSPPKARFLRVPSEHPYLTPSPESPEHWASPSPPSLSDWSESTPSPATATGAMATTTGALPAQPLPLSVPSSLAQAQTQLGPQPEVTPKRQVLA

[10] = small-molecule microarray binders of probe aEGFR, primary screen, biochemical, biotinylated probe, 635/667 nm fluorescence (AID 1097); details: higher = more signal;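 further: probe is a biotinylated anti-EGFR antibody binding compounds printed on slides; score combines fluorescence near 667 nm and signal to noise of each spot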

| SMILES | composite z-score [1] | z-score [2] | z-score [3] | z-score [4] | composite z-score [5] | z-score [6] | composite z-score [7] | composite z-score [8] | composite z-score [9] | composite z-score [10] |
| --- | --- | --- | --- | --- | --- | --- | --- | --- | --- | --- |
| CCCNC(=O)[C@@]1(C)c2ccccc2C(=O)N(C(C)C)[C@H]1c1ccc(CO)cc1 | -0.535 | -0.141 (inactive) | -0.712 (inactive) | -0.397 (inactive) | 2.75 | -1.2 (inactive) | 0.0692 | -0.827 | -1.05 | -0.174 |
| O=C1O[C@@H](c2ccccc2)[C@@H](c2ccccc2)N2[C@@H](c3ccc(O)cc3)[C@]3(C(=O)Nc4ccc(C#CCCO)cc43)[C@@H](C(=O)O)[C@H]12 | 1.57 | 0.414 (inactive) | -0.571 (inactive) | -0.265 (inactive) | 2.79 | 0.7 (inactive) | 1.55 | -0.222 | 0.314 | 1.07 |
| O=C(NCc1ccccc1)[C@@H]1c2ccccc2C(=O)N(Cc2cc(F)cc(C(F)(F)F)c2)[C@H]1c1ccc(CO)cc1 | 1.49 | 0.314 (inactive) | 0.252 (inactive) | -0.319 (inactive) | 2.82 | 0.387 (inactive) | -0.103 | 0.561 | 0.791 | 0.021 |
| C=CCNC(=O)[C@@H]1[C@H]2C(=O)O[C@H](c3ccccc3)[C@H](c3ccccc3)N2[C@H](c2ccccc2OCCO)[C@@]12C(=O)N(C(=O)OCCOC)c1ccc(C#CCC(C(=O)OC)C(=O)OC)cc12 | 1.53 | 1.38 (inactive) | 2.06 (inactive) | 6.46 (inactive) | 3.56 | 0.221 (inactive) | 0.891 | 1.9 | 1.07 | 0.573 |
| Cc1ccc(S(=O)(=O)N2CC(C(=O)O)=CCC2c2ccccc2)cc1 (stereo not given) | 0.461 | -0.224 (inactive) | 1.29 (inactive) | -0.0893 (inactive) | 2.89 | -1.11 (inactive) | 0.431 | -1.22 | -0.231 | 0.254 |
| COc1c(C)cc(-c2cc3c(c(-c4ccccc4)n2)[Si](C(C)C)(C(C)C)O[C@H]3c2ccccc2)cc1C | 0.431 | -0.336 (inactive) | -0.253 (inactive) | 0.0998 (inactive) | 0.0055 | -1.1 (inactive) | -0.166 | 0.37 | 0.418 | -0.0359 |
| C=CC[C@@]1(C(N)=O)N=C(c2ccc(OCCCO)cc2)O[C@@H]1c1ccccc1N=[N+]=[N-] | 1.14 | -0.545 (inactive) | 0.0584 (inactive) | -1.15 (inactive) | 2.44 | 1.4 (inactive) | 0.429 | 0.404 | -0.299 | 0.317 |
| CN1C(=O)C2C=CC(C(O)C(c3ccccc3)c3ccccc3)N(Nc3ccccc3)C2C1=O (stereo not given) | 1.55 | -0.272 (inactive) | -0.346 (inactive) | -0.125 (inactive) | 3.46 | -1.7 (inactive) | 0.0336 | -0.152 | 1.05 | 0.0209 |
| CC(c1ccccc1)C(O)C1C=CC2C(=O)N(Cc3ccccc3)C(=O)C2N1n1cnnc1 (stereo not given) | 0.418 | -1.04 (inactive) | -0.0262 (inactive) | 0.496 (inactive) | 1.6 | -1.27 (inactive) | 0.0524 | 0.483 | 0.728 | 0.08 |
| CN(C)CCCC[C@@H]1NC(=O)[C@H]2C[C@@H](C(=O)NCCCCCNC(=O)CS)[C@@H](c3ccc(O)cc3)N2C1=O | -0.97 | 0.428 (inactive) | -0.578 (inactive) | -0.52 (inactive) | 0.134 | 0.702 (inactive) | 0.0601 | -0.673 | -0.0464 | -0.167 |
| O=C1OCCC=C[C@H]2OC34C=CCN(CCN5CCOCC5)C(=O)[C@H]3N(CCO)C(=O)[C@@H]4C12 (stereo not given in full) | 0.134 | -0.698 (inactive) | -0.518 (inactive) | -0.482 (inactive) | -0.114 | 0.0484 (inactive) | -0.145 | 0.922 | 0.439 | -0.23 |
| C=C[C@H](C)[C@H](OC(=O)Nc1ccc(OC)cc1)c1ccc(O)c2ccccc12 | -0.0544 | -25.3 (active) | -20.9 (active) | -3.05 (inactive) | 0.645 | 0.355 (inactive) | -0.151 | 0.585 | 0.0103 | -0.222 |
| COC(=O)c1c(CC[C@@H](CO)NC(=O)Nc2ncn[nH]2)oc(C(=O)Cc2ccccc2)c1C(=O)OC | 1.08 | -0.342 (inactive) | 0.387 (inactive) | 0.285 (inactive) | 2.99 | -0.871 (inactive) | -0.016 | 0.565 | 1.17 | -0.0697 |
| O=C(NCC(O)CO)[C@]1(CCS(=O)(=O)c2ccccc2)N=C(c2ccc(OCCCO)cc2)O[C@@H]1c1ccccc1 (stereo not given in full) | -0.214 | -0.59 (inactive) | -0.149 (inactive) | -0.92 (inactive) | 3.67 | 0.169 (inactive) | -0.0949 | -0.203 | -0.256 | -0.0913 |
| CCN(CC)c1ccc(N2CC=CC34O[C@@H]5C=CCOC(=O)[C@@H]5[C@H]3C(=O)N(CCCCCO)[C@@H]4C2=O)cc1 (stereo not given in full) | -0.456 | -0.821 (inactive) | -1.3 (inactive) | -0.522 (inactive) | 2.74 | 1.29 (inactive) | -0.138 | -0.769 | -0.589 | -0.201 |
| O=C1c2ccccc2[C@](Cc2ccccc2I)(C(=O)O)[C@H](c2ccc(CO)cc2)N1Cc1ccccc1C(F)(F)F | 1.12 | 0.817 (inactive) | 0.0662 (inactive) | 0.0262 (inactive) | 3.14 | -0.255 (inactive) | -0.243 | 0.033 | 0.263 | -0.379 |
| O=C1OCC=C[C@H]2OC34C=CCN(c5ccc(Cl)cc5)C(=O)[C@H]3N(CCCO)C(=O)[C@@H]4[C@@H]12 (stereo not given in full) | 0.631 | 0.0783 (inactive) | -0.252 (inactive) | 0.0814 (inactive) | 2.56 | 1.3 (inactive) | -0.0783 | -0.996 | -0.478 | -0.28 |
| Cc1ccc(S[C@]2(C(=O)NCc3ccccc3)CC(=O)N(Cc3cc(C(F)(F)F)cc(C(F)(F)F)c3)[C@@H]2c2ccc(CO)cc2)cc1 | 1.34 | 1.04 (inactive) | -0.27 (inactive) | 0.521 (inactive) | 1.94 | -0.764 (inactive) | -0.225 | 0.0043 | -0.132 | -0.325 |
| Cc1ccc(S[C@]2(C(=O)NCC(C)C)CC(=O)N(Cc3ccccc3)[C@@H]2c2ccc(CO)cc2)cc1 | 0.744 | -1.14 (inactive) | -1.14 (inactive) | -0.256 (inactive) | 1.86 | -0.579 (inactive) | 0.189 | -0.779 | -0.331 | -0.236 |
| C=CCNC(=O)[C@H]1[C@@H]2C(=O)O[C@@H](c3ccccc3)[C@@H](c3ccccc3)N2[C@@H](c2ccc(OCCO)cc2)[C@]12C(=O)N(C(=O)OCCOC)c1ccc(C#CC3(O)CCCCCC3)cc12 | 1.54 | 1.95 (inactive) | 0.97 (inactive) | 6.64 (inactive) | 2.42 | 1.08 (inactive) | -0.0319 | 1.6 | 1.04 | 0.122 |
| COC(=O)[C@@]1(Cc2ccc(OC)cc2)[C@H]2c3cc(C(=O)N4CCCC4)n(CCc4ccccn4)c3C[C@H]2CN1C(=O)c1ccccc1 | -1.52 | 0.328 (inactive) | 0.479 (inactive) | 0.556 (inactive) | 3.62 | -1.41 (inactive) | 0.0363 | -0.857 | -0.14 | -0.0122 |
| O=C(CS)NCCCCCNC(=O)[C@H]1C[C@H]2C(=O)N[C@@H](Cc3ccccc3)C(=O)N2[C@H]1c1cccc(OCCO)c1 | 1.52 | -3.02 (inactive) | -0.991 (inactive) | -0.276 (inactive) | 2.55 | 1.94 (inactive) | 0.0669 | 1.44 | 1.09 | 0.12 |
| CC(C)CNC(=O)[C@@]1(C)c2ccccc2C(=O)N(C(C)C)[C@H]1c1ccc(CO)cc1 | -1.32 | 0.0968 (inactive) | 0.481 (inactive) | 0.0297 (inactive) | 1.16 | -0.0935 (inactive) | 0.44 | -0.933 | -2.11 | 0.0744 |
| CN(C)CCCC[C@@H]1NC(=O)[C@@H]2C[C@H](C(=O)NCc3ccc(F)cc3)[C@H](c3cccc(OCCO)c3)N2C1=O | 1.55 | -0.65 (inactive) | -1.41 (inactive) | -0.663 (inactive) | 2.96 | -0.0129 (inactive) | 0.823 | 1.97 | 1.11 | -0.0953 |
| C/C=C/[C@H](CCn1cc([C@H](O)c2ccccc2)nn1)[Si](C)(C)c1ccc(OC)cc1 | -0.144 | -0.298 (inactive) | -1.05 (inactive) | -0.229 (inactive) | 0.0061 | 0.0004 (inactive) | -0.139 | -0.953 | -0.999 | -0.375 |
| C[N+](C)(C)CCCC[C@@H]1NC(=O)[C@@H]2C[C@H](C(=O)NCCCCCCNC(=O)CS)[C@H](c3cccc(OCCO)c3)N2C1=O | 1.12 | -1.33 (inactive) | -0.333 (inactive) | -0.485 (inactive) | 1.09 | -0.102 (inactive) | -0.21 | 1.84 | -0.0644 | -0.233 |
| COc1ccc([Si](C)(C)[C@@H]2[C@@H](CCO)O[C@]3(C(=O)N(Cc4ccc(N5C(=O)c6cccc7cccc5c67)cc4)c4ccccc43)[C@H]2C)cc1 | 0.856 | 1.41 (inactive) | 1.54 (inactive) | 35.5 (active) | 0.854 | 0.631 (inactive) | -0.0728 | -0.753 | -0.017 | -0.208 |
| C=CCC(OC(C)=O)[C@@H]1[C@@H](N(Cc2ccc(-c3cccc(C(F)(F)F)c3)o2)C(=O)c2ccc(C)cc2)c2cc(OCCCO)ccc2N1C(=O)c1ccc2ccccc2n1 (stereo not given in full) | -0.0077 | -0.269 (inactive) | -0.546 (inactive) | 0.28 (inactive) | 0.42 | 1.44 (inactive) | -0.0286 | 0.605 | 0.309 | -0.147 |
